HPGD inh: qHTS Assay for Inhibitors of HPGD (15-Hydroxyprostaglandin Dehydrogenase). Potency, µM, without a hit: top-dose activity change, negative = inhibition, actives largely listed as inhibitors. 150,000 compounds, 4.3% hits. 15-hydroxyprostaglandin dehydrogenase [NAD(+)] (Homo sapiens), P15428. AID 894, 2007. purified HPGD, NADH fluorescence kinetic, PGE2 substrate; further: potency means the concentration at half of the fitted maximal effect
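20 nM HPGD preincubated 15 min at room temperature with compound in 50 mM Tris-HCl pH 8, 0.01% Tween 20. Started with 1 mM NAD+ and 30 uM prostaglandin E2; NADH fluorescence (360/450 nm) read 5 times over 30-s intervals, last minus first.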
ALDH1A1 block: qHTS Assay for Inhibitors of Aldehyde Dehydrogenase 1 (ALDH1A1); Purified ALDH1A1, NADH fluorescence, propionaldehyde substrate; AID 1030, 2008; Potency, µM (series often up to 75.3 µM), for inactives: top-dose activity, negative = inhibition, most hits filed as inhibitors; Aldehyde dehydrogenase 1A1 (Homo sapiens), P00352; 220,000 compounds, 7.3% hits;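 further: potency means the concentration at half of the fitted maximal effect; plate controls were no enzyme wells and a reference inhibitor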
Target sequence (P00352 whole entry, looked up): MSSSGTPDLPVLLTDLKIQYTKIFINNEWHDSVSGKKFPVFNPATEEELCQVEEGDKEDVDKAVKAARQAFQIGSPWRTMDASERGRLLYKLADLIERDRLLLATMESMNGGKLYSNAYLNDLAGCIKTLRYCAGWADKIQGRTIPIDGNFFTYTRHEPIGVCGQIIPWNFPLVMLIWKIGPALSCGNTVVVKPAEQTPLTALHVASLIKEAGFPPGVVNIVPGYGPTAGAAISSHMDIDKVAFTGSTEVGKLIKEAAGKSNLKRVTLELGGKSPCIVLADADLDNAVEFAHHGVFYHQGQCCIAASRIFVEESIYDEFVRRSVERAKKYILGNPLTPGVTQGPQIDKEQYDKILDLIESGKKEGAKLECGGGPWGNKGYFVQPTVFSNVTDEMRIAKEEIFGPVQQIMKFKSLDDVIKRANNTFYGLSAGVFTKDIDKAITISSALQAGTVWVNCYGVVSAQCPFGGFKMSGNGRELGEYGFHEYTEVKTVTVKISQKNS
KinaseGlo FLuc: Counterscreen for Luciferase (Kinase-Glo TM) Inhibition; Luciferin 4-monooxygenase (Photuris pensylvanica), Q27757; Kinase-Glo luciferase, ATP luminescence, 8 min; Potency, µM (doses to about 38.3 µM), for inactives: top-dose activity change, negative = inhibition, usual class: inhibitors; 200,000 compounds, 0.28% hits; AID 1379, 2008; active means well fitted inhibition curve with a large enough effect; inconclusive means small, poorly fitted or top-dose-only effect; further: potency means the concentration at half of the fitted maximal effect; nearly all actives have a fitted effect of over 60% in size
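Substrate mix (final 50 mM imidazole pH 7.2, 50 mM KCl, 7 mM MgCl2, 10 uM ATP, 0.01% Tween 20, 0.05% BSA) plus pin-tool compound, then Kinase-Glo detection mix; 8 min ambient, luminescence read.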
LMNA splice mod: qHTS Assay for Modulators of Lamin A Splicing; HeLa LMNA splicing GFP/RFP minigene ratio, 48 h; Potency, µM (highest dose often 46.1 µM), without a hit: at the highest dose ratio change, negative = inhibition, hits mostly inhibitors; 200,000 compounds, 0.01% hits; AID 1487, 2009; active means well fitted inhibition curve with a large enough effect in the signal ratio, with a control signal flat, not every such curve was filed as active; inconclusive means small, poorly fitted or top-dose-only effect, or effect the other way, or a change in a side signal; the % refers to the signal ratio; further: potency means the concentration at half of the fitted maximal effect
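S3 HeLa stable clones carrying a lamin A-EGFP splicing minigene plus DsRed2 were seeded at 600 cells/well in Opti-MEM with 2% FBS, pin-dosed and incubated 48 h at 37°C. Acumen cytometry (488 nm) gave the GFP/RFP total-intensity ratio.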
PNC inhibitor: High Content Assay for Compounds that inhibit the Assembly of the Perinucleolar Compartment. PC3M PTB-GFP, PNC prevalence imaging, 16 h; hits give low values. activity change (PNC), negative = inhibition, % at 10 µM. 140,000 compounds, 3.1% hits. AID 2417, 2010;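 active means readout at or below -70, meaning at least 70% loss of cells showing the perinucleolar compartment, a nuclear body marking cancer cells; inconclusive means readout between -30 and a set limit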;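 further: plate controls were DMSO wells for no effect and camptothecin positive control wells for full effect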
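PC3M cells stably expressing PTB-GFP, 750–1000 cells/well, treated 16 h at 37 °C with compound (23 nl of library stock), in duplicate. After paraformaldehyde fixation and Hoechst stain, imaged at 20x; PNC prevalence scored by image analysis.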
IMPase cell inh: qHTS Assay for Identifying the Cell-Membrane Permeable IMPase Inhibitors. CHO-M1 cells, IP1 accumulation, HTRF TR-FRET ratio. inhibition (IP1 accumulation), % at 46.1 µM. 120,000 tested, under 10 active; active means well fitted curve in the direction sought with a large enough effect in the signal ratio, not every such curve was filed as active; inconclusive means small, poorly fitted or top-dose-only effect, or a change in a side signal; inactive means no such curve, though single readings can be large or run the other way; the % refers to the signal ratio;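 further: cells stimulated with carbachol in lithium chloride buffer; plate controls were DMSO basal wells for no effect and reference inhibitor wells for full effect; higher means more IMPase inhibition seen as more IP1 and lower FRET ratio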
Target sequence (P97697 whole entry, looked up): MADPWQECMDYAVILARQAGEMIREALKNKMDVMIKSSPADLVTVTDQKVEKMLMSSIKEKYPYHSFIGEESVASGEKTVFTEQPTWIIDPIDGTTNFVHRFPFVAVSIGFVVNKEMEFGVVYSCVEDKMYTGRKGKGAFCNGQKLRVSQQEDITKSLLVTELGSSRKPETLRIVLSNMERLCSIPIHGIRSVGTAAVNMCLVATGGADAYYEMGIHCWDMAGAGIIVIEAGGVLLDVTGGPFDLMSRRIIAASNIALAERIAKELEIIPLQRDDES
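Measured: the HTRF emission ratio (665/620 nm) plus the 620 nm donor channel, each fitted to the Hill equation to give AC50. Cells were CHO-M1 given compounds up to 46 uM and a 30 min carbachol stimulation at 37C.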
* hit, by the source's call; ? = inconclusive; nt = no result given; [ ] = remark or other dose. Most compounds without a hit are left out; they make up all but 10% or so of the library. Unless noted, the call rests on the fitted dose curve; in most records, active means well fitted inhibition curve with a large enough effect (not every such curve was filed as active); inconclusive means small, poorly fitted or top-dose-only effect, or another doubt; inactive means no such curve, though single readings can be large or run the other way. Unless noted, on the % scale 0 is the no-effect control and ±100 the full control effect.

SMILES	HPGD inh	ALDH1A1 block	KinaseGlo FLuc	LMNA splice mod	PNC inhibitor	IMPase cell inh
CC(=O)N1c2ccc(S(=O)(=O)N3CCCCCC3)cc2CC1C(=O)NC(C)C (stereo not given)	nt	nt	nt	-1%[46 µM]	nt	nt
Cc1cc(OCc2cc3c(cc2Cl)OCO3)c2c(C)cc(=O)oc2c1	nt	0.18µM*	nt	-5%	?	5
O=C(/C=C/c1ccco1)OCc1nnc(-c2ccccc2)o1	nt	?	0%	15%[46 µM]	nt	nt
O=C(CN1C(=O)c2cccc3cccc1c23)Nc1ccccc1Br	nt	nt	nt	nt	nt	-2
CN(CCC#N)C(=O)CSc1nnc(-c2ccco2)n1N	nt	9%	-2%	-17%[46 µM]	nt	nt
COc1ccc(N/N=C(\C=N\O)C(=O)c2ccc(OC)cc2)cc1	-25%	?	-2%	?	-112*	13
CCCCCCn1c(NCC)nc2c1c(=O)[nH]c(=O)n2C	-8%	4%	0%	1%	-93*	-11
COc1ccccc1CNC(=O)c1ccc2c(=O)n(CCCN3CCCC3=O)c(=S)[nH]c2c1	nt	2µM*	-4%	?	nt	nt
CC1(C)Cc2ccccc2-c2n[nH]c(=S)n21	-22%	13µM*	0%	?	37	-23
O=C(/C=C/c1ccc(O)cc1)c1ccc(O)cc1O	-16%	5%	-3%	?	11	nt
O=C1c2cccc3cccc(c23)C(=O)N1CC1CCCO1 (stereo not given)	nt	?	1%	9%[46 µM]	nt	nt
Cc1onc(-c2c(F)cccc2Cl)c1C(=O)O/N=C(\N)c1ccc([N+](=O)[O-])o1	nt	7.9µM*	nt	nt	nt	nt
CC(=O)/C(=C/c1ccc(N(C)C)cc1)C(=O)c1ccccc1	-19%	?	-1%	?	?	nt
O=c1cc(CSc2nnc(-c3ccccc3)o2)c2ccccc2[nH]1	7.9µM*	3%	0%	-2%	12	-7
O=C(COc1ccccc1[N+](=O)[O-])N(Cc1ccco1)c1ccccn1	nt	nt	nt	-1%[46 µM]	nt	nt
FC(F)(F)c1cc(-c2ccco2)nc(N2CCN(Cc3ccccc3)CC2)n1	-19%	22µM*	-5%	-19%	70	11
CC1CCN(S(=O)(=O)c2ccc(NC(=O)CSc3ncccc3C(=O)O)cc2)CC1	14µM*	25µM*	26%	0%	14	-5
CCCCn1nnnc1SCC(=O)c1ccccc1F	nt	-6%	-1%	nt	nt	nt
COc1cc(C2C(=O)N(C3CCC(C)CC3)CC(=O)N2CCc2ccc(Cl)cc2)ccc1OC(C)C (stereo not given)	nt	nt	nt	-10%[46 µM]	nt	nt
CN(C)C(=O)N1CCN(C(=O)N2CCOCC2)CC1	-6%	-3%	-2%	-4%	-100*	-1
O=C(CSc1nnc2scc(-c3ccc(Cl)cc3)n12)NCc1ccc2c(c1)OCO2	-7%	-7%	0%	-8%	-86*	11
CCC1=C2CC[C@H]3C(=O)NC(=O)[C@H]3[C@H]2[C@@]2(C)C(=O)N(CC3CC3)C(=O)N2C1=O	-8%	-2%	-6%	nt	nt	nt
Cc1ccccc1NS(=O)(=O)c1cc(C(=O)NCCC2=CCCCC2)ccc1Cl	5%	20µM*	-2%	?	?	4
O=C(Nc1cccc(F)c1)c1ccc(Br)o1	-25%	0%	-8%[39.9 µM]	-6%	0	nt
CCOc1ccc(NC(=S)Nc2cc(-c3ccccc3)[nH]n2)cc1	-15%	13µM*	2%	8%	41	5
SMILES	HPGD inh	ALDH1A1 block	KinaseGlo FLuc	LMNA splice mod	PNC inhibitor	IMPase cell inh
CCOc1ccc(NC(=O)Cn2cnc3c(oc4ccccc43)c2=O)cc1	nt	nt	nt	1%[46 µM]	nt	nt
Cc1csc2c(SCC(=O)NNC(=O)C(Cl)Cl)ncnc12	nt	28µM*	nt	6%[46 µM]	nt	nt
Cc1c(Cl)cccc1NC(=O)CSc1ncnc2c1sc1ccccc12	nt	nt	nt	5%[46 µM]	nt	nt
CCCn1c(-c2ccc(F)cc2)nc2c(NCCN(C(C)C)C(C)C)nc(C)nc21	-28%	?	-3%	nt	nt	nt
Cc1sc2nc(CSCC(=O)Nc3ccc(OC(F)F)cc3)[nH]c(=O)c2c1C	nt	40µM*	2%	nt	nt	nt
Cc1ccc(S(=O)(=O)N(C)Cc2ccc(C(=O)N/N=C/c3ccc(OC(F)F)cc3)cc2)cc1	-8%	?	1%	-6%	-18	nt
COc1cc(/C=C2/SC(=S)N(CC3CCCO3)C2=O)ccc1O (stereo not given)	25µM*	0.14µM*	-10%	-4%	-16	-1
CCOC(=O)N1CCN(c2ccccc2OC)CC1	nt	0%	nt	nt	nt	nt
COC(=O)c1c(NC(=S)Nc2ccc(C(=O)N3CCOCC3)cc2)sc2c1CCC2	nt	3.5µM*	-1%	nt	nt	nt
Cc1ccc(C)c(NC(=O)CSc2nc(=O)n(Cc3ccncc3)c3c2CCC3)c1	nt	nt	nt	-6%[46 µM]	nt	nt
CC(C)N1CCc2c(sc(NC(=O)c3ccc(S(=O)(=O)N4CCOCC4)cc3)c2C#N)C1	-14%	10µM*	2%	-3%	-10	-2
CCOc1ccccc1N1CSC2=C(C#N)C(c3c(OC)ccc4ccccc34)CC(=O)N2C1 (stereo not given)	7.1µM*	4.5µM*	1%	2%	-106*	3
COc1ccc(S(=O)(=O)Nc2ccc(Cl)cn2)c(C)c1C	-30%	13µM*	7%	?	22	-17
CO[C@@H]1COC(=O)CC=C[C@@H](C)[C@@H]2C=C[C@@H](O)[C@@H](COC(=O)C/C=C\[C@H]1C)O2	nt	-6%[13.5 µM]	nt	nt	nt	nt
CC(CN(C)C)NC(=O)c1ccc(-n2c(=O)c(=O)[nH]c3ccccc32)cc1 (stereo not given)	-7%	-5%	-3%	nt	nt	nt
Cc1[nH]nc2c1C(c1ccc(F)cc1)C(C#N)=C(N)O2 (stereo not given)	-1%	?	2%	4%	16	5
CCN(CC)C(=O)c1sc2c(c1C)c(=O)n(-c1ccc(C)c(C)c1)c(=O)n2Cc1cc(=O)n2c(C)cccc2n1	nt	nt	nt	2%[46 µM]	nt	nt
O=S(=O)(Nc1cccc(-c2ccc(N3CCCCC3)nn2)c1)c1cccs1	nt	nt	nt	12%[46 µM]	nt	nt
CC(C)(C)OC(=O)N1CCC(c2c(C(=O)NC3CCCCC3)cnn2-c2cccc(F)c2)CC1	nt	nt	nt	0%[46 µM]	nt	nt
Cc1onc(-c2ccccc2)c1C(=O)NC(=S)Nc1sc2c(c1C#N)CCC(C)C2 (stereo not given)	-29%	2.2µM*	2%	2%	-29	nt
O=c1c2ccccc2nnn1Cc1nnc(-c2ccccc2Br)o1	28µM*	?	-1%	-2%	?	8
